Data from PubChem BioAssay AID686978 (National Center for Advancing Translational Sciences (NCATS), 2013).
Several values for one entry are separate records, joined by “and”; a condition that tells them apart may be missing. Identical values can stand only once. The whole screen tested about 420,000 compounds, of which about 64,000 (15%) were called active. Inconclusive results (about 27%) are left out. Only a sample is shown. Values without a mark were called inactive. Calls come from the whole dose curve; as a rule, active = well fitted inhibition curve with a large enough effect; inconclusive = small, poorly fitted or top-dose-only effect; inactive = flat fitted curve, though single readings scatter.

assay: qHTS for Inhibitors of human tyrosyl-DNA phosphodiesterase 1 (TDP1): qHTS in cells in absence of CPT; conditions: DT40 Tdp1-/- hTDP1 cells, no CPT, ATP luminescence, 48 h; activity change, negative = growth inhibition: at 46.2 µM (top of the series); note: nearly all actives have a fitted effect of over 55% in size
Summary of the method: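 DT40 Tdp1-/-;hTDP1 cells, no CPT (DMSO vehicle only), 400 cells/well; compounds pin-transferred; ≥48 hr, 37 °C; CellTiter-Glo 30 min RT dark, luminescence read.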
% is set by controls: 0 for no effect and ±100 for the full control effect; potency is the fitted concentration of half-maximal effect.

Row | Compound | activity change, negative = growth inhibition [%] | Potency
1 | CC(=O)NS(=O)(=O)c1ccc2c(c1)Cc1cc(S(=O)(=O)NC(C)=O)ccc1-2 | -11 | 
2 | O=S(=O)(NCc1ccco1)c1cnc(Cl)c(Cl)c1 |  | inactive
3 | CN(Cc1ccccc1)S(=O)(=O)c1nnc(NC(=O)c2ccccc2F)s1 | -2.67 | 
4 | Cc1cccc(N(C)C(=O)c2cc3c(=O)[nH]c4ccc(C)cc4c3s2)c1 |  | 5.17 µM (active)
5 | COc1ccc(C#Cc2c(-c3ccc(OC)cc3)oc3ccc(-c4ccc5c(c4)OCO5)cc23)cc1 | -5.09 | 
6 | O=S(=O)(Cc1nnnn1-c1ccccc1)c1ccccc1 | 30.9 | 
7 | CCOC(=O)c1cc(-c2nnc(-c3cc(OC)c(OC)c(OC)c3)o2)c(C)nc1C |  | 16.4 µM (active)
8 | Cc1sc2ncnc(N3CCC(C(=O)Nc4ccc(F)cc4Cl)CC3)c2c1C |  | 23.1 µM (active)
9 | COc1cc(OC)c(C(=O)NNC(=O)c2ccc(NS(=O)(=O)c3cccs3)cc2)cc1OC | 3.62 | 
10 | CCn1c(SCC(=O)Nc2sc(C)c(C)c2C#N)nnc1C1CC1 | 6.18 | 
11 | Nc1cccc(CCc2nc3ccccc3[nH]2)c1 | -16.2 | 
12 | CC(NS(=O)(=O)c1ccccc1)c1n[nH]c(=S)n1-c1ccccc1 (centres undefined) | -1.17 | 
13 | CC(C)CC(=O)c1c[nH]c(C(=O)NCc2ccccc2)c1 | -0.735 | 
14 | C/C=C/C=C/C(=O)OCC(=O)Nc1ccc(Cl)cc1 | -27.7 | 
15 | COc1ccc2c(Cl)c(C(=O)NCc3ccco3)sc2c1 | -25.1 | 
16 | CS(=O)(=O)NCc1ccc(C(=O)NCc2ccccc2)cc1 | -11.1 | 
17 | Cc1ccc(C(=O)OCc2nc(N)nc(Nc3ccccc3C)n2)cc1 | -23.7 | 
18 | Cc1cc(C)cc(NC(=O)C(OC(=O)c2ccc(O)cc2)c2ccccc2)c1 (centres undefined) | 1.18 | 
19 | CC(C)[C@@H](NC(=O)OC(C)(C)C)C(=O)NCC1CCC(C(=O)N[C@@H](Cc2ccccc2)C(=O)O)CC1 (some centres undefined) | -10.5 | 
20 | COc1ccc(CN2CCOC2=O)cc1OC | -1.9 | 
21 | O=C(Oc1cc(OC(=O)c2ccccc2)c2c(c1)OC(c1ccc(OC(=O)c3ccccc3)c(OC(=O)c3ccccc3)c1)[C@@H](OC(=O)c1ccccc1)C2)c1ccccc1 (some centres undefined) | -1.82 | 
22 | CC(CC(=O)C1C(C)C=CCC1(C)C)NNC(N)=O (centres undefined) | -7.87 | 
23 | O=C(Nc1nncs1)c1cccc(S(=O)(=O)N2CCCCC2)c1 | -11.5 | 
24 | Cc1ccc2c(c1)N(CCCC(=O)NCc1cccnc1)C(=O)CO2 | 1.85 | 
25 | CCOc1ccc(NC(=O)CCS(=O)(=O)c2ccc3c(c2)CCCN3C(=O)CC)cc1 | -11.2 | 

Row | Compound | activity change, negative = growth inhibition [%] | Potency
26 | CCOC(=O)N1CCN(C(=O)c2cn(C)c3ccc(S(=O)(=O)N(CC)CC)cc3c2=O)CC1 | 11.6 | 
27 | COc1ccc(NC(=O)c2sc3nc[nH]c(=O)c3c2C)cc1 | -20.4 | 
28 | COc1ccc(-c2csc(NC(=O)CCCc3cccs3)n2)cc1 | -3.64 | 
29 | CCC(=O)NC(=S)Nc1ccc(NC(=O)c2ccco2)c(Cl)c1 | -4.57 | 
30 | CCOC(=O)c1cnc(COc2ccccc2Cl)[nH]c1=O | -9.74 | 
31 | CCOc1ccc(NC(=O)CCC(=O)NNC(=O)NC2CCCCC2)cc1 | -28.5 | 
32 | Cc1ccc(Cn2c(=O)n(CCCC(=O)NCc3ccccc3Cl)c(=O)c3ccccc32)cc1 | -2.45 | 
33 | COc1cccc(-c2coc3cc4oc(=O)c(CC(=O)O)c(C)c4cc23)c1 | -9.2 | 
34 | O=C(Nc1ccc(Cl)cc1)c1csc([C@@H]2O[C@H](CO)[C@H](O)[C@H](O)[C@H]2O)n1 | -0.432 | 
35 | CCn1c(C)c(C)c2cc(C(=O)N3CCN(c4cccc(C)c4C)CC3)ccc21 |  | 23.1 µM (active) and 20.6 µM (active)
36 | Cc1cc(C)nc(NC2=NCC(=O)N2c2ccc(Cl)cc2)n1 | -7.59 | 
37 | COc1ccc(-c2c(NC(=O)c3ccco3)oc3ccc(Cl)cc3c2=O)cc1 | -0.195 | 
38 | CC(Nc1nc(N2CCCC2)nc2ccccc12)c1ccccc1 (centres undefined) |  | 20.6 µM (active)
39 | CCN(CC(=O)NCc1ccc(Cl)cc1)C(=O)c1c(C)noc1C | -2.22 | 
40 | O=C(Nc1ccncc1)c1cc2ccccc2o1 |  | 8.2 µM (active)
41 | CN1CCNC(=O)C1CC(=O)N1CC=C(c2ccc(F)cc2)CC1 (centres undefined) | 3.99 | 
42 | O=C(COC(=O)c1ccc(F)cc1)NCC1COc2ccccc2O1 (centres undefined) | -12.8 | 
43 | CCc1ccccc1NC(=O)c1cccs1 | -14 | 
44 | O=C(O)CCN1C(=O)CC2(CCCCC2)C1=O | -15.2 | 
45 | Cn1c(-c2ccccc2)c[n+]2c1CCCCC2 | 0.0239 | 
46 | O=C(c1cc(S(=O)(=O)N2CCOCC2)ccc1Cl)N1CCOCC1 | -1.42 | 
47 | COCCNC(=O)c1ccc(S(=O)(=O)c2ccc(Cl)cc2)c(NC(C)=O)c1 | 15.9 | 
48 | Cc1cc(C)n(-c2nc(O)cc(=O)[nH]2)n1 | 8.33 | 
49 | CC(C)c1ccc(NC(=S)NNc2ccc(Cl)c(C(=O)O)c2)cc1 | 10.6 | 
50 | COc1ccc(-c2onc(C)c2-c2ccc3c(c2)OCCO3)c(O)c1 |  | 18.4 µM (active)

Row | Compound | activity change, negative = growth inhibition [%] | Potency
51 | O=S(=O)(c1cccs1)N1CCc2ccccc2C1 | -11.7 | 
52 | CCOc1ccc(-c2cn(S(=O)(=O)c3cccc4nsnc34)nc2N)cc1 | -13.4 | 
53 | CC(C)Nc1nnc(SCC(=O)c2c[nH]c3ccccc23)s1 | -28.5 | 
54 | Cc1ccccc1-c1nnc(SCC(=O)NCc2ccc3c(c2)OCO3)n1C | -2.12 | 
55 | COC(=O)c1cccc(C(=O)N2CCCC(Nc3ccc4c(c3)OCCO4)C2)c1 (centres undefined) | 11.9 | 
56 | Cc1ccc(N(Cc2cc3ccccc3[nH]c2=O)C(=O)c2cccs2)cc1 |  | 14.6 µM (active)
57 | CSc1ncccc1C(=O)NCc1ccccc1Cl | 6.16 | 
58 | COc1ccc(-c2nc3cnccn3c2NC(C)(C)CC(C)(C)C)cc1O |  | 18.4 µM (active)
59 | COc1ccccc1CNC(=O)CCn1c(=O)c2ccccc2n(CC(=O)Nc2cccc(Cl)c2)c1=O |  | 18.4 µM (active)
60 | Cc1nnc(N/N=C/c2ccccn2)[nH]c1=O |  | 2.91 µM (active)
61 | CC(C)Oc1ccc(C(CC(=O)N2CCOCC2)C(C)C)cc1 (centres undefined) | 13.9 | 
62 | COc1ccccc1-c1nnc(-c2ccc(F)cc2)o1 | -26.4 | 
63 | COc1ccc2c(Cl)c(-c3nnco3)sc2c1 | -8.82 | 
64 | O=C(CN1CCN(S(=O)(=O)c2ccc(Cl)s2)CC1)N1CCCCC1 | -6.5 | 
65 | O=C(COc1ccc(Cl)cc1)NCc1nnc(SCC(=O)NCC2CCCO2)o1 (centres undefined) | 17.3 | 
66 | COCC1CCCCN1C(=O)c1cc(COc2ccc(C)c(C)c2)on1 (centres undefined) |  | 20.6 µM (active)
67 | Cn1c(=O)c2c(nc(SCC(=O)Nc3ccc(F)cc3)n2Cc2ccccc2)n(C)c1=O |  | 4.61 µM (active)
68 | NC(=O)c1ccc(N2CCOCC2)nc1 | 22.6 | 
69 | Cc1ccc2c(c1)c1c(c(=O)n(-c3ccccc3)c(=O)n1CC(=O)c1ccc(Cl)cc1)n2C | -11.5 | 
70 | CCOc1ncccc1C(=O)OCC(=O)N1c2ccccc2CC1C (centres undefined) | -1.22 | 
71 | Cc1ccc(NC(=S)NC(NC(=O)Cc2cccc3ccccc23)C(Cl)(Cl)Cl)cc1 (centres undefined) | -8.05 | 
72 | Cn1c(Cc2cccc3ccccc23)nnc1SCC(=O)N1CCN(c2cccc(Cl)c2)CC1 |  | 23.1 µM (active)
73 | Cn1ncc([N+](=O)[O-])c1C(=O)Nc1cc(Cl)ccc1Cl | -5.68 | 
74 | O=C(CCC(=O)N1CCCC1)Nc1ccc([N+](=O)[O-])cc1 | 2.85 | 
75 | CN(Cc1ccc(CNC[C@H]2O[C@@H](n3cnc4c(N)ncnc43)[C@H](O)[C@@H]2O)o1)S(C)(=O)=O | -13.6 | 

Row | Compound | activity change, negative = growth inhibition [%] | Potency
76 | COC(=O)Cc1ccc(NC(=S)NCc2ccccc2)cc1 | -29.3 | 
77 | Clc1ccc(CSc2nnc([C@@H]3CCCN3)o2)cc1 | -17 | 
78 | COc1cccc(CNC(=O)C2CCN(S(=O)(=O)c3ccc4c(ccn4C)c3)CC2)c1 | 1.01 | 
79 | Cc1cc(C)n(-c2ccc(C(=O)O)cc2[N+](=O)[O-])n1 | -0.656 | 
80 | CCN(C(=O)Cn1cc(S(=O)(=O)N2CCN(c3ccccc3F)CC2)c2ccccc2c1=O)c1ccc(C)c(C)c1 |  | 10.3 µM (active)
81 | COc1cc(/C=C2/SC(=S)N(Cc3ccccc3)C2=O)cc(OC)c1O | -27.9 | 
82 | CC(C)N1C(=O)N(c2ccccc2)C(C)(O)CC1(C)C (centres undefined) | -9.56 | 
83 | CCOC(=O)N1CCN(C(=O)c2ccc3c(c2)N(Cc2ccc(C)cc2)CCS3)CC1 |  | 23.1 µM (active)
84 | COCCNc1nc2nonc2nc1N1CCCC1c1nccs1 (centres undefined) | 3.79 | 
85 | Nc1ncnc2c1ncn2[C@@H]1O[C@H](C(=O)NS(=O)(=O)c2c(Cl)nc3sccn23)[C@@H](O)[C@H]1O | -0.108 | 
86 | COc1cccc(OCC(=O)NNC(=O)c2cnccn2)c1 | -29.3 | 
87 | O=C(NCc1cn2ccsc2n1)Nc1ccc(Cl)cc1 | -20.7 | 
88 | CCCCc1nc(NCCN)c(C#N)c2c1CSC(C)(C)C2 |  | 20.6 µM (active)
89 | COc1ccc(NC(=O)Nc2cccc3cccnc23)cc1 | -8.75 | 
90 | CC(=O)Nc1ccc(NC(=O)CCN2C(=O)C3CC=CCC3C2=O)cc1 (centres undefined) | 8.23 | 
91 | COc1cc(N2C(=O)CC3(CCCC3)CC2=O)cc(OC)c1OC | 2.17 | 
92 | CCc1ccc(-n2nnc(-c3nc(-c4ccccc4)no3)c2C)cc1 | 3.01 | 
93 | O=C(CCCCCNC(=O)c1ccccc1)N/N=C/c1ccccc1 | -5.59 | 
94 | O=C(CCc1ccccc1Cl)Nc1ccc(S(=O)(=O)Nc2nccs2)cc1 | -3.57 | 
95 | COc1cc2c(C(=O)N(C)c3cc(Cl)ccc3OC)cn(C)c(=O)c2cc1OC | -28.8 | 
96 | COc1ccc(-n2nnnc2-c2nc3ccccc3s2)cc1 | -24.7 | 
97 | COc1cc(C)c(S(=O)(=O)N2CCOCC2)c(C)c1C | -15.2 | 
98 | CCOCCCNC(=O)c1ccc(CS(=O)(=O)c2cccc(C(F)(F)F)c2)o1 | 6.63 | 
99 | O=C(NCc1ccccn1)Nc1ccc(Cl)cc1 | -0.0857 | 
